Laboratory results from PubChem BioAssay (Tox21).
Values joined by “and” are separate entries in the source; they are usually repeats but may differ in a detail not shown here. Equal values may be shown once. Results filed as inconclusive are left out. The source holds several records for some structures; these can differ, active in one and inactive in another. Active and inactive are the calls of the source. Unless noted, calls follow the shape of the dose curve; as a rule, active = well fitted curve in the direction sought with a large enough effect in the repeat runs; inconclusive = weak or mixed curves; inactive = no such curve, though single readings can be large; an effect the other way counts as inactive or inconclusive.

Assays:
[1] = target: Peroxisome proliferator-activated receptor delta (Homo sapiens) (UniProt Q03181); test: qHTS assay to identify small molecule agonists of the peroxisome proliferator-activated receptor delta (PPARd) signaling pathway (AID 743212; calls by dose curve)
Sequence of Peroxisome proliferator-activated receptor delta (Homo sapiens) (Q03181 whole entry, looked up): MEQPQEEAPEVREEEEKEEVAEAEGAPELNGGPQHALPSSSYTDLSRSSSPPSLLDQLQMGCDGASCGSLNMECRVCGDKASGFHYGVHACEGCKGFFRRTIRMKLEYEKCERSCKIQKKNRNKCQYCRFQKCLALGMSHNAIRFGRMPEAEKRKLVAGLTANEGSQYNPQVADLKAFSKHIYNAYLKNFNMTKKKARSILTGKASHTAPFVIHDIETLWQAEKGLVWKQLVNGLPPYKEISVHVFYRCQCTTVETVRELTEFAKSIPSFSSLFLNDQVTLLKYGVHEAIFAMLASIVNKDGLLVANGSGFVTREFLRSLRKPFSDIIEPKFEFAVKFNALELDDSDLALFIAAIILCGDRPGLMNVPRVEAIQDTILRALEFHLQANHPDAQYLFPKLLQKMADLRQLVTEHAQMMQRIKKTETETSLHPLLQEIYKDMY
Method in brief: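 Quantitative high-throughput agonist screen in a HEK293H beta-lactamase reporter line under UAS control. Compounds in DMSO, at 37 C. Fluorescence read after 2 h with FRET substrate at room temperature.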

[2] = qHTS assay to identify small molecule antagonists of the peroxisome proliferator-activated receptor delta (PPARd) signaling pathway - cell viability counter screen (AID 743213); also: nearly all actives have a fitted effect of over 50% in size
Method in brief: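 Cytotoxicity counter screen: CellTiter-Glo luminescence read 30 min after addition, in the same wells as the reporter assay. There, PPARd UAS-bla HEK293H cells (3000/well) were treated 17 h at 37 C with compound and 300 nM L165041.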

[3] = target: Peroxisome proliferator-activated receptor delta (Homo sapiens) (UniProt Q03181); test: qHTS assay to identify small molecule antagonists of the peroxisome proliferator-activated receptor delta (PPARd) signaling pathway (AID 743215; active = well fitted inhibition curve with a large enough effect in the signal ratio in the repeat runs, not every such curve was filed as active; the % refers to the signal ratio;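 also: cells stimulated with agonist L165041 at 300 nM final during compound exposure; series mostly up to about 62 µM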)
Method in brief: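 Inhibition of L165041-driven (300 nM final) PPARd signaling is scored in HEK293H UAS-bla cells. Exposure lasts 17 h at 37 C; beta-lactamase activity is then read by FRET substrate fluorescence after 2 h at room temperature.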

[4] = target: Bile acid receptor (Homo sapiens) (UniProt Q96RI1); test: qHTS assay to identify small molecule antagonists of the farnesoid-X-receptor (FXR) signaling pathway (AID 743217; active = well fitted inhibition curve with a large enough effect in the signal ratio in the repeat runs, not every such curve was filed as active; the % refers to the signal ratio)
Sequence of Bile acid receptor (Homo sapiens) (Q96RI1 whole entry, looked up): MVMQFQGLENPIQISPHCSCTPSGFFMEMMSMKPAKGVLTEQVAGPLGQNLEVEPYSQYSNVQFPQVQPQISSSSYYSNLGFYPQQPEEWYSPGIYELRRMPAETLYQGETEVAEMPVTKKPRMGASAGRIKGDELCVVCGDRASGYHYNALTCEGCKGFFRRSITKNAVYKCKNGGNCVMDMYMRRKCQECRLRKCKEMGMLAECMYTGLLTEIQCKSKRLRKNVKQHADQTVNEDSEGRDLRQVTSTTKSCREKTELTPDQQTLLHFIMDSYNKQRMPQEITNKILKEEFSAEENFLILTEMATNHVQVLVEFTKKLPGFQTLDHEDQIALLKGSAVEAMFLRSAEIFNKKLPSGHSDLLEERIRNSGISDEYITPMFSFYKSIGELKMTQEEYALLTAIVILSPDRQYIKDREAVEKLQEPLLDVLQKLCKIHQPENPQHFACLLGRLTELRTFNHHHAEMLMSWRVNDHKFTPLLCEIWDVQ
Method in brief: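 Antagonist mode against 50 uM (final) chenodeoxycholic acid stimulation in FXR-bla HEK 293T cells, 16 h at 37 °C. Inhibition detected as reduced beta-lactamase activity via LiveBLAzer B/G FRET fluorescence after 2 h at room temperature.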

[5] = qHTS assay to identify small molecule agonists of the farnesoid-X-receptor (FXR) signaling pathway - cell viability counter screen (AID 743218); also: nearly all actives have a fitted effect of over 45% in size
Method in brief: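 Cytotoxicity counter-screen run in parallel, same wells: FXR-UAS-bla HEK 293T cells dosed 16 h at 37 C, viability read by CellTiter-Glo luminescence after 30 min at room temperature.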

[6] = target: Bile acid receptor (Homo sapiens) (UniProt Q96RI1); test: qHTS assay to identify small molecule agonists of the farnesoid-X-receptor (FXR) signaling pathway (AID 743220; active = well fitted activation curve with a large enough effect in the signal ratio in the repeat runs, not every such curve was filed as active; the % refers to the signal ratio)
Method in brief: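 Beta-lactamase reporter under UAS control in GeneBLAzer FXR HEK 293T cells (5000/well) measured with LiveBLAzer FRET substrate after 2 h at room temperature. Compound exposure lasted 16 h at 37C.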

[7] = qHTS assay to identify small molecule antagonists of the farnesoid-X-receptor (FXR) signaling pathway - cell viability counter screen (AID 743221; active = well fitted cell-killing curve with a large enough effect in the repeat runs, not every such curve was filed as active; also: nearly all actives have a fitted effect of over 50% in size)
Method in brief: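 Compound effects on cell number were measured as CellTiter-Glo luminescence in HEK 293T cells expressing FXR-UAS-bla, after 16 h at 37 C with 50 uM CDCA (final).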

[8] = target: Vitamin D3 receptor (Homo sapiens) (UniProt P11473); test: qHTS assay to identify small molecule agonists of the vitamin D receptor (VDR) signaling pathway (AID 743222; calls by dose curve)
Sequence of Vitamin D3 receptor (Homo sapiens) (P11473 whole entry, looked up): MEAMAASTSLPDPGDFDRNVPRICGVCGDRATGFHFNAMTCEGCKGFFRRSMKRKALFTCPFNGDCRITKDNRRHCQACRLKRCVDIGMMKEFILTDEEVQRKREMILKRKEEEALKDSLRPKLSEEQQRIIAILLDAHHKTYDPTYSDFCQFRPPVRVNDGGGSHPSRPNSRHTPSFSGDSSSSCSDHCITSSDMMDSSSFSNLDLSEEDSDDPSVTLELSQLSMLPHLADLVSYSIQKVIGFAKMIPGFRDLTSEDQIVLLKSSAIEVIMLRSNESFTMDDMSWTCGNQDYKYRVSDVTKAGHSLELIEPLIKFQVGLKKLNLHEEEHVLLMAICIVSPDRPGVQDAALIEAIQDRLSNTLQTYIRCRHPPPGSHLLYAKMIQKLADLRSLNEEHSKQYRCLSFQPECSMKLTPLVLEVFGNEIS
Method in brief: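 Quantitative HTS agonist-mode screen: compounds in DMSO were pin-transferred onto VDR-bla cells and incubated 16 h at 37C, 5% CO2. Reporter activity was detected with LiveBLAzer B/G FRET substrate after 2 h at room temperature.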

[9] = target: Vitamin D3 receptor (Homo sapiens) (UniProt P11473); test: qHTS assay to identify small molecule antagonists of the vitamin D receptor (VDR) signaling pathway (AID 743223; active = well fitted inhibition curve with a large enough effect in the signal ratio in the repeat runs, not every such curve was filed as active; the % refers to the signal ratio)
Method in brief: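 Beta-lactamase activity in VDR-bla cells is measured by FRET substrate fluorescence (2 h, room temperature) after cells spend 16 h at 37C with test compound and 3 nM final 1alpha,25-dihydroxyvitamin D3.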

[10] = qHTS assay to identify small molecule agonists of the vitamin D receptor (VDR) signaling pathway - cell viability counter screen (AID 743224); also: nearly all actives have a fitted effect of over 50% in size; also: potency is read from the fitted curve at half-maximal effect
Method in brief: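 Viability is measured in the same wells as the VDR-bla reporter assay: after 16 h compound treatment and 2 h substrate loading, CellTiter-Glo is added and luminescence read 30 min later.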

Measured: Potency

CC(C)CCCCCOC(=O)c1ccccc1C(=O)OCCCCCC(C)C
inactive: all assays above

Oc1ccc(C(c2ccc(O)cc2)(C(F)(F)F)C(F)(F)F)cc1
inactive and 54.9 µM (active): [10]
not listed: [4] | [6]
inactive: all other assays above

COP(=S)(OC)Oc1cc(Cl)c(Br)cc1Cl
inactive: [1] | [2] | [5] | [6] | [8] | [9]

Clc1ccc(CO/N=C(\Cn2ccnc2)c2ccc(Cl)cc2Cl)c(Cl)c1
inactive: [1] | [2] | [3] | [7] | [8] | [10]

CC(C)OC(=O)C(O)(c1ccc(Cl)cc1)c1ccc(Cl)cc1
not listed: [9] | [10]
inactive: all other assays above

NNC(=O)c1ccccc1
inactive: [1] | [2] | [3] | [5] | [7]

CC(C)OC(=S)S
inactive: [1] | [2] | [4] | [5] | [7]

c1ccc(Nc2ccc3ccccc3c2)cc1
not listed: [8] | [9]
inactive: all other assays above

Cc1cc(C)c(C2=C(OC(=O)CC(C)(C)C)C3(CCCC3)OC2=O)c(C)c1
not listed: [8] | [9]
inactive: all other assays above

CC(C)(C)OO
not listed: [4] | [6] | [9]
inactive: all other assays above
